The record followed here is PMC7862700, “An all-to-all approach to the identification of sequence-specific readers for epigenetic DNA modifications on cytosine”.

What all share (assay): DAPPL (digital affinity profiling via proximity ligation, sequencing); 10 mM Tris-HCl pH 7.5, 50 mM NaCl, 1 mM DTT, 4% glycerol, room temperature, 30 min; GST-TFs on glutathione beads, 16-mer random dsDNA library, 0.1% formaldehyde crosslink after washing; high values mean tight binding
One experiment addresses T1, FEV (Homo sapiens, UniProt Q99581 1-238).
T1 sequence: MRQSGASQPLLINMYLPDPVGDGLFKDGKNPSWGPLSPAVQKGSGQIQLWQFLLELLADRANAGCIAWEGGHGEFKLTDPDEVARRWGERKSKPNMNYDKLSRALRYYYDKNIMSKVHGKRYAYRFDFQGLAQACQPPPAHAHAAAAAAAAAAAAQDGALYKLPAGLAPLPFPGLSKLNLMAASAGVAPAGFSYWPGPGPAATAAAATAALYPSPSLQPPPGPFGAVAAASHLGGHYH
Particulars: protein: recombinant; tags: N-terminal GST; dsDNA, one strand shown. The method in brief: (§1)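 In yeast, human transcription factors were expressed with a GST fusion, then pulled down on glutathione beads and given DNA barcodes. Pooled with a tag-only sample, they were exposed to 200 nmole of a 16-mer random double-stranded DNA library (Tris/NaCl/DTT/glycerol buffer, room temperature, 30 min), washed, crosslinked with 0.1% formaldehyde, proximity-ligated using BsaI/T4 ligase for 1 h at 37 °C, PCR-amplified and read on an Illumina NextSeq500. Each hexamer's frequency of reads for a factor, divided by the matching frequency for the tag-only sample, gives the binding signal.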

The next experiment addresses ETV5 (Homo sapiens, UniProt P41161 1-510). Particulars: protein: recombinant; tags: N-terminal GST; dsDNA, one strand shown. The method in brief: as §1
In another experiment the target is HSF1 (Homo sapiens, UniProt Q00613 1-529). Particulars: protein: recombinant; tags: N-terminal GST; chain copies: 3; dsDNA, one strand shown. The method in brief: as §1
Sequence of HSF1 (Q00613 whole entry): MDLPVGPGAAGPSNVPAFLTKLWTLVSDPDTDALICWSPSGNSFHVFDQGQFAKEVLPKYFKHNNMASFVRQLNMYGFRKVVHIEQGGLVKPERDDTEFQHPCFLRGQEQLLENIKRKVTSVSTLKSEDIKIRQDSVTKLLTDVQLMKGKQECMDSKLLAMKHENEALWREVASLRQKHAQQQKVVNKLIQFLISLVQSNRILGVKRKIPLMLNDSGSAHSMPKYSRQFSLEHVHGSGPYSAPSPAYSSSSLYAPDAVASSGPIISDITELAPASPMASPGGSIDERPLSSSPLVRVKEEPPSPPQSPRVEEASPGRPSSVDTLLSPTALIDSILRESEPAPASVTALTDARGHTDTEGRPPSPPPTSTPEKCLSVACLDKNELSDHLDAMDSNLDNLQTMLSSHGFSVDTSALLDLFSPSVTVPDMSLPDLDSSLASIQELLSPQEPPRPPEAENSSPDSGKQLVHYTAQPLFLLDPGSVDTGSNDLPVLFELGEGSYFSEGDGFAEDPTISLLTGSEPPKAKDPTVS
For another experiment, the target named is T2, SPIC (Homo sapiens, UniProt Q8N5J4 1-248).
T2 sequence: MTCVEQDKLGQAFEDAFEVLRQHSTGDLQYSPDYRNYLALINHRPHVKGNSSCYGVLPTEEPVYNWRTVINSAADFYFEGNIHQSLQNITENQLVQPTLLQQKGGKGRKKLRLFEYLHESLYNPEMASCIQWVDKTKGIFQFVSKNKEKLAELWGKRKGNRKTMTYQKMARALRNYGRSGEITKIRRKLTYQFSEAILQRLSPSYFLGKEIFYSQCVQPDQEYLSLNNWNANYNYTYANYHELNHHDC
The conditions noted are these: protein: recombinant; tags: N-terminal GST; dsDNA, one strand shown. The method in brief: as §1

For another experiment, the target named is ELF4 (Homo sapiens, UniProt Q99607 1-663). Particulars: protein: recombinant; tags: N-terminal GST; dsDNA, one strand shown. The method in brief:
as §1

The next experiment deals with T3, ELK4 (Homo sapiens, UniProt P28324-2 1-405).
T3 sequence: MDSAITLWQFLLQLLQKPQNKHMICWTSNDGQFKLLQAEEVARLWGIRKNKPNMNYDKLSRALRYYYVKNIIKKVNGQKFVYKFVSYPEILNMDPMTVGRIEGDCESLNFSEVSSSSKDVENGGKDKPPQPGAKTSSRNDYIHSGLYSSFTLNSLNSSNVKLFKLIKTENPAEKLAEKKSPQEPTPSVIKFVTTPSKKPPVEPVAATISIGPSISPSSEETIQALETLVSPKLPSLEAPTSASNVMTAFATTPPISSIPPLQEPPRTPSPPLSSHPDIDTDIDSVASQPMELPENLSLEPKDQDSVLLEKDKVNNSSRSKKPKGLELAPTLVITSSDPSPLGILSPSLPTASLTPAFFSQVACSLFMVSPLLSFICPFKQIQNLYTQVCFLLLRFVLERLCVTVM
The conditions noted are these: protein: recombinant; tags: N-terminal GST; dsDNA, one strand shown. A digest of the protocol:
as §1

A further experiment deals with T4, ETV2 (Homo sapiens, UniProt O00321 1-342).
T4 sequence: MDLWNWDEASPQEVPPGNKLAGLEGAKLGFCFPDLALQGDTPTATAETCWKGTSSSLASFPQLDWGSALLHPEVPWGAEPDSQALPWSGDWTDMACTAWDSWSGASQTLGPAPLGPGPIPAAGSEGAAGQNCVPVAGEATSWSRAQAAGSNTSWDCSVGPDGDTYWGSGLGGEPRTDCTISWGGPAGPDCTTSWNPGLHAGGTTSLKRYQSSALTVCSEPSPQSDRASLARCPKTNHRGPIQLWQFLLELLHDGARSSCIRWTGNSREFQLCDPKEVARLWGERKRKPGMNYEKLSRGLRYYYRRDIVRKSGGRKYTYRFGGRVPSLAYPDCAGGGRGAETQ
Particulars: protein: recombinant; tags: N-terminal GST; dsDNA, one strand shown. A digest of the protocol: as §1

A further experiment concerns the target T5, ELF3 (Homo sapiens, UniProt P78545 1-371).
T5 sequence: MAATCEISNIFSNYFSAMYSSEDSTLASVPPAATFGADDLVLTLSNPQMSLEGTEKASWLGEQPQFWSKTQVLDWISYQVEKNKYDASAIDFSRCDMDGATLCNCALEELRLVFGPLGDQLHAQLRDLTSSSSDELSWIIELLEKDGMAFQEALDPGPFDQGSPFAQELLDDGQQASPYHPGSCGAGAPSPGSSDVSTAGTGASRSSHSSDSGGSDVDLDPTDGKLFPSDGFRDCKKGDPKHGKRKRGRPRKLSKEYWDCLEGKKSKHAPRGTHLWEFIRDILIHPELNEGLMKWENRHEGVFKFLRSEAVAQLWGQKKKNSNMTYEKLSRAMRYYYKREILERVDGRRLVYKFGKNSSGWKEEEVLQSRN
Particulars: protein: recombinant; tags: N-terminal GST; dsDNA, one strand shown. The method in brief: as §1

Another experiment has as its target CRX (Homo sapiens, UniProt O43186 1-299). Particulars: protein: recombinant; tags: N-terminal GST; dsDNA, one strand shown. A digest of the protocol: as §1
For a further experiment, the target named is ETV1 (Homo sapiens, UniProt P50549 1-477). Particulars: protein: recombinant; tags: N-terminal GST; dsDNA, one strand shown. A digest of the protocol:
as §1

Sequence of ETV1 (P50549 whole entry): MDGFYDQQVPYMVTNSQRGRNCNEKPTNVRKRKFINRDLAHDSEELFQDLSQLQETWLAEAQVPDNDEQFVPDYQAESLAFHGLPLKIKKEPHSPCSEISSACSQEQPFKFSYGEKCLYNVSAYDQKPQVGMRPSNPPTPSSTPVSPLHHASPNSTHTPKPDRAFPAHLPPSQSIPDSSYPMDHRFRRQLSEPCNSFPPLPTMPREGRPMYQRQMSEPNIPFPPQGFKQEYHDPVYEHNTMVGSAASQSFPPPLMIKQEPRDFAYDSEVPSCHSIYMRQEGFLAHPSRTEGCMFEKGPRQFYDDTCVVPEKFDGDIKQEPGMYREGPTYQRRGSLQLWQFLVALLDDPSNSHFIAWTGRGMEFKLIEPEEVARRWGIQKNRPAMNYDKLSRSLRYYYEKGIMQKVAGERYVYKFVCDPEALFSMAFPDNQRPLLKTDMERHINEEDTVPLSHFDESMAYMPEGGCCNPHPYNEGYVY
Sequence of ETV5 (P41161 whole entry): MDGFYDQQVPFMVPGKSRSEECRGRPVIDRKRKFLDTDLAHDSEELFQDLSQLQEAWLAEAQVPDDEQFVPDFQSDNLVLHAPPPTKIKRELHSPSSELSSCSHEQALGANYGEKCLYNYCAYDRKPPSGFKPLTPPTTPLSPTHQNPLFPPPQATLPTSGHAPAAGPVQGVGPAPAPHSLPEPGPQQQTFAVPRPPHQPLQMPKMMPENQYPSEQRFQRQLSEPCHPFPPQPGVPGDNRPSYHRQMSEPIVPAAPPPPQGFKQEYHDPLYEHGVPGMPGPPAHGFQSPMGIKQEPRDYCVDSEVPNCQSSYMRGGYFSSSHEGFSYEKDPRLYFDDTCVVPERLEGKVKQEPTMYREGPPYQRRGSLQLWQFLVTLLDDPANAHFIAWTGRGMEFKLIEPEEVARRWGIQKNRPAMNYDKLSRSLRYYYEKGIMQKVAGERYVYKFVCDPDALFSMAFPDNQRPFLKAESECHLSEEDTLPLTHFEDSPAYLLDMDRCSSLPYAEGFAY
Sequence of ELF4 (Q99607 whole entry): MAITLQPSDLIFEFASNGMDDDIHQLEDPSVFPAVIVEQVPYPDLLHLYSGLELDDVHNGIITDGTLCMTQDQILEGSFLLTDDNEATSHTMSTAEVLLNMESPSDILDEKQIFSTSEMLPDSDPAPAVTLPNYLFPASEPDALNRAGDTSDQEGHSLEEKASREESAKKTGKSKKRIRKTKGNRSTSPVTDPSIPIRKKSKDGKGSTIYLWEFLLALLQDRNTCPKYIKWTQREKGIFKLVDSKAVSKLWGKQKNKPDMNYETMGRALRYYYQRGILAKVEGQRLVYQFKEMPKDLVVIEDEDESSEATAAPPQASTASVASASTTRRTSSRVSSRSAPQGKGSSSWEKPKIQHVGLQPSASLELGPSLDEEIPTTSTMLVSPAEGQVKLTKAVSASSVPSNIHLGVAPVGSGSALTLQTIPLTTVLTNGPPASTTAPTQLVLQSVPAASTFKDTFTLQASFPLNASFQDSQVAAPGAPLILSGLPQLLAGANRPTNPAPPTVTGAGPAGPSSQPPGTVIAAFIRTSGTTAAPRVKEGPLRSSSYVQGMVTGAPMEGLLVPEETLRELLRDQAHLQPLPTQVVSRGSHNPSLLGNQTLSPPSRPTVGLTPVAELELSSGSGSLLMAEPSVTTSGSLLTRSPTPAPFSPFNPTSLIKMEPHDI
Sequence of CRX (O43186 whole entry): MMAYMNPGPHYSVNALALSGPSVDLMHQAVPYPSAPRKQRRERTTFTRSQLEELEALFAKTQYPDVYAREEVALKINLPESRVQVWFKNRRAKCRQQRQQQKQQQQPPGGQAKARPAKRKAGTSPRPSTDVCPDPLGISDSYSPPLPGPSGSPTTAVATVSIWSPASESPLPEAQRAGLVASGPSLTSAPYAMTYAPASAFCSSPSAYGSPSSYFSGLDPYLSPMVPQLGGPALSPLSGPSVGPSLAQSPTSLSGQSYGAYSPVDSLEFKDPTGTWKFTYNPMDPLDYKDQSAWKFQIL

As to CTTGAA, the binding signal with FEV is 1.05 fold enrichment (6-mer frequency, TF over GST control); with ETV5, 1.09 fold enrichment (6-mer frequency, TF over GST control); in the experiment with HSF1 it was 1.26 fold enrichment (6-mer frequency, TF over GST control); with SPIC it was 1.09 fold enrichment (6-mer frequency, TF over GST control); with ELF4, 1.19 fold enrichment (6-mer frequency, TF over GST control); with ELK4, 1.22 fold enrichment (6-mer frequency, TF over GST control). The binding signal with ETV2 was 1.11 fold enrichment (6-mer frequency, TF over GST control); with ELF3, 1.08 fold enrichment (6-mer frequency, TF over GST control); with CRX, 1.16 fold enrichment (6-mer frequency, TF over GST control); with ETV1, 1.09 fold enrichment (6-mer frequency, TF over GST control).
As for AGCTCA, the binding signal was 1.08 fold enrichment (6-mer frequency, TF over GST control) with FEV; 1.1 fold enrichment (6-mer frequency, TF over GST control) with ETV5; 1.22 fold enrichment (6-mer frequency, TF over GST control) in the experiment with HSF1; 1.08 fold enrichment (6-mer frequency, TF over GST control) in the experiment with SPIC; 1.16 fold enrichment (6-mer frequency, TF over GST control) in the experiment with ELF4; 1.27 fold enrichment (6-mer frequency, TF over GST control) with ELK4. For the same sequence, the binding signal was 1.25 fold enrichment (6-mer frequency, TF over GST control) with ETV2; 1.11 fold enrichment (6-mer frequency, TF over GST control) with ELF3; 1.45 fold enrichment (6-mer frequency, TF over GST control) with CRX; 1.24 fold enrichment (6-mer frequency, TF over GST control) in the experiment with ETV1.
As to GCAAAT, the binding signal was 1.08 fold enrichment (6-mer frequency, TF over GST control) in the experiment with FEV; 1.1 fold enrichment (6-mer frequency, TF over GST control) with ETV5; 1.08 fold enrichment (6-mer frequency, TF over GST control) with HSF1; 1.17 fold enrichment (6-mer frequency, TF over GST control) with SPIC; 1.04 fold enrichment (6-mer frequency, TF over GST control) with ELF4; 1.02 fold enrichment (6-mer frequency, TF over GST control) in the experiment with ELK4. The binding signal with ETV2 was 1.06 fold enrichment (6-mer frequency, TF over GST control); with ELF3, 1.17 fold enrichment (6-mer frequency, TF over GST control); with CRX it was 1.08 fold enrichment (6-mer frequency, TF over GST control); in the experiment with ETV1 it was 1.11 fold enrichment (6-mer frequency, TF over GST control).
In the case of AGTACT, the binding signal with FEV is 1.28 fold enrichment (6-mer frequency, TF over GST control); with ETV5 it was 1.19 fold enrichment (6-mer frequency, TF over GST control); with HSF1, 1.03 fold enrichment (6-mer frequency, TF over GST control); with SPIC it was 1.35 fold enrichment (6-mer frequency, TF over GST control); with ELF4, 1.19 fold enrichment (6-mer frequency, TF over GST control); with ELK4 it was 1.12 fold enrichment (6-mer frequency, TF over GST control). Moreover, the binding signal with ETV2 is 1.11 fold enrichment (6-mer frequency, TF over GST control); in the experiment with ELF3, 1.29 fold enrichment (6-mer frequency, TF over GST control); with CRX, 1.02 fold enrichment (6-mer frequency, TF over GST control); in the experiment with ETV1, 1.19 fold enrichment (6-mer frequency, TF over GST control).
With AATTCA, the binding signal in the experiment with FEV is 1.24 fold enrichment (6-mer frequency, TF over GST control); with ETV5, 1.34 fold enrichment (6-mer frequency, TF over GST control); in the experiment with HSF1 it was 1.34 fold enrichment (6-mer frequency, TF over GST control); with SPIC, 1.32 fold enrichment (6-mer frequency, TF over GST control); with ELF4, 1.33 fold enrichment (6-mer frequency, TF over GST control); in the experiment with ELK4, 1.26 fold enrichment (6-mer frequency, TF over GST control). Besides, the binding signal is 1.36 fold enrichment (6-mer frequency, TF over GST control) in the experiment with ETV2; 1.35 fold enrichment (6-mer frequency, TF over GST control) with ELF3; 1.39 fold enrichment (6-mer frequency, TF over GST control) in the experiment with CRX; 1.23 fold enrichment (6-mer frequency, TF over GST control) with ETV1.
For CGAGCA, the binding signal with FEV was 1.16 fold enrichment (6-mer frequency, TF over GST control); with ETV5, 1.1 fold enrichment (6-mer frequency, TF over GST control); with HSF1, 1.38 fold enrichment (6-mer frequency, TF over GST control); with SPIC, 1.1 fold enrichment (6-mer frequency, TF over GST control); with ELF4, 1.13 fold enrichment (6-mer frequency, TF over GST control); with ELK4, 1.17 fold enrichment (6-mer frequency, TF over GST control). Further, the binding signal in the experiment with ETV2 was 1.34 fold enrichment (6-mer frequency, TF over GST control); with ELF3, 1.29 fold enrichment (6-mer frequency, TF over GST control); in the experiment with CRX, 1.04 fold enrichment (6-mer frequency, TF over GST control); with ETV1 it was 1.11 fold enrichment (6-mer frequency, TF over GST control).
On to TGTACT, for which the binding signal with FEV was 1.41 fold enrichment (6-mer frequency, TF over GST control); with ETV5, 1.34 fold enrichment (6-mer frequency, TF over GST control); with HSF1 it was 1.18 fold enrichment (6-mer frequency, TF over GST control); with SPIC, 1.18 fold enrichment (6-mer frequency, TF over GST control); in the experiment with ELF4, 1.29 fold enrichment (6-mer frequency, TF over GST control); in the experiment with ELK4, 1.2 fold enrichment (6-mer frequency, TF over GST control). Besides, the binding signal with ETV2 was 1.3 fold enrichment (6-mer frequency, TF over GST control); with ELF3 it was 1.23 fold enrichment (6-mer frequency, TF over GST control); in the experiment with CRX, 1.15 fold enrichment (6-mer frequency, TF over GST control); with ETV1, 1.34 fold enrichment (6-mer frequency, TF over GST control).
For ACACTA, the binding signal in the experiment with FEV is 1.14 fold enrichment (6-mer frequency, TF over GST control); with ETV5 it was 1.14 fold enrichment (6-mer frequency, TF over GST control); in the experiment with HSF1 it was 1.12 fold enrichment (6-mer frequency, TF over GST control); with SPIC it was 1.14 fold enrichment (6-mer frequency, TF over GST control); in the experiment with ELF4 it was 1.13 fold enrichment (6-mer frequency, TF over GST control); with ELK4 it was 1.16 fold enrichment (6-mer frequency, TF over GST control). In addition, the binding signal with ETV2 is 1.1 fold enrichment (6-mer frequency, TF over GST control); with ELF3, 1.19 fold enrichment (6-mer frequency, TF over GST control); with CRX, 1.11 fold enrichment (6-mer frequency, TF over GST control); with ETV1, 1.03 fold enrichment (6-mer frequency, TF over GST control).
